High-throughput results: PubChem, National Center for Advancing Translational Sciences (NCATS)
An excerpt weighted towards active compounds, which were near 21% of everything screened.
Shiga inhibitor: A qHTS for Small Molecule Inhibitors of Shiga Toxin | Vero cells, Shiga toxin protein synthesis inhibition reporter | inhibition, % at 38.7 µM | 9.2% of 290,000 active | AID 2315, 2010; in the data active = inhibition mostly above about 28%, no sharp cut-off; inactive = mostly below about 43%; also: 0% is about no effect
Pf growth 48h: Primary qHTS for delayed death inhibitors of the malarial parasite plastid, 48 hour incubation; P. falciparum luciferase growth in erythrocytes, 48 h; Potency, µM (top dose mostly 28.7 µM), for the others: top-dose activity change, negative = inhibition, actives largely listed as inhibitors; 5.9% of 310,000 active; also: potency is read from the fitted curve at half-maximal effect; % is scaled to controls: 0 for no effect and ±100 for the full control effect
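Cell-based growth assay: transgenic P. falciparum expressing firefly luciferase, cultured in red cells within RPMI 1640 containing 0.5% w/v Albumax, 24 mM bicarbonate and gentamycin. A drop in luciferase activity indicates inhibition.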
HCMV inh: qHTS Assay for inhibitors of the human cytomegalovirus (HCMV). HFF cells, HCMV-luciferase reporter, 72 h; active compounds read low. activity change, negative = inhibition, % at 57.5 µM. 4.5% of 410,000 active. AID 1259415, 2018; in the data active = activity change below about -60%; inconclusive = no clear call, values can overlap the other calls; inactive = above about -39%; also: % is scaled to controls: 0 for no effect and ±100 for the full control effect
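Inhibition of viral replication was scored as loss of reporter luminescence in HFFs infected with HCMV-luciferase (MOI 1 PFU/cell) for 72 h; compounds tested at 2 doses, normalized to buffer and Salinomycin controls.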
Cycloheximide cs: Cycloheximide Counterscreen for Small Molecule Inhibitors of Shiga Toxin; max response, %; AID 2314, 2010; cell reporter, cycloheximide protein synthesis inhibition counterscreen; 12% of 300,000 active; in the data active = max response mostly above about 13%, no sharp cut-off; inactive = mostly below about 14%; also: read at 38.3 µM for the half of the compounds with a filed dose; 0% is about no effect
Pf growth 96h: Primary qHTS for delayed death inhibitors of the malarial parasite plastid, 96 hour incubation; P. falciparum luciferase reporter growth, 96 h; Potency, µM (titrated, usually from 28.7 µM), inactives show at the highest dose activity change, negative = inhibition, usual class: inhibitors; 6.9% of 320,000 active; AID 504834, 2011; also: potency is read from the fitted curve at half-maximal effect; % is scaled to controls: 0 for no effect and ±100 for the full control effect
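Erythrocytes infected with luciferase-expressing P. falciparum were dispensed at 2% hematocrit and 0.05% parasitemia (final), then incubated with compounds 96 hours at 37 C in 5% CO2. Luminescence after detection reagent addition reported growth.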
HCV inh: qHTS Assay for Inhibitors of Hepatitis C Virus (HCV) | Huh7.5.1 HCVcc-Cre infection, luciferase reporter, 44 h | Potency, µM (top dose mostly 41.8 µM), without a hit: at the top dose activity change, negative = inhibition, most hits filed as inhibitors | 3.4% of 340,000 active | AID 651820, 2012; also: potency is read from the fitted curve at half-maximal effect; % is scaled to controls: 0 for no effect and ±100 for the full control effect
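Antiviral activity was scored by luciferase reporter output from cells infected with HCVcc-Cre (~0.5 moi) in presence of compound, 44 h infection period, cells seeded 1,000/well 4 h prior.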
* marks the source's active call; other numbers are inactive results; i = inactive; ? = inconclusive; . = not tested or not shown; [ ] = another dose, or the depositor's remark. Unless noted, calls follow the shape of the dose curve; as a rule, active = well fitted inhibition curve with a large enough effect; inconclusive = small, poorly fitted or top-dose-only effect, or another doubt; inactive = no such curve, though single readings can be large or run the other way.

SMILES | Shiga inhibitor | Pf growth 48h | HCMV inh | Cycloheximide cs | Pf growth 96h | HCV inh
COc1ccccc1CN(CC(=O)NCc1ccc2c(c1)OCO2)C(=O)c1ccc2c(c1)OCCO2 | 1 | -23% | -25 | -1 | 9.3µM* | 12%
Cc1ccc(CNC(=O)CNC(=S)N(Cc2ccccc2)Cc2ccccc2F)cc1 | 20 | ? | 0 | 10 | ? | ?
COc1ccc(S(=O)(=O)c2cnc3ccc(OC)cc3c2N2CCC3(CC2)OCCO3)cc1 | -11 | ? | -74* | 1 | 8.3µM* | ?
CCC(=O)NC(NC(=S)Nc1cccc2cccnc12)C(Cl)(Cl)Cl (stereo unspecified) | -10 | 0% | 45 | 4 | 20% | ?
Cc1nc(Sc2ccccc2)c(C#N)cc1-c1ccccc1 | 50* | ? | . | 28* | ? | -25%
CS(=O)(=O)Nc1cccc(C2=NN(C(=O)c3ccccc3)C(c3cccs3)C2)c1 (stereo unspecified) | -5 | 13µM* | -16 | 1 | 26% | ?
CN(Cc1c(C(=O)N/N=C/c2cccc(O)c2)nnn1-c1nonc1N)c1ccccc1 | -13 | 11% | . | -9 | 53% | 3%
CN1CCN(CC(O)COc2ccc(C34CC5CC(CC(C5)C3)C4)cc2)CC1 (stereo unspecified) | 0 | ? | ? | 1 | ? | 10µM*
O=c1c2c3c(sc2nc2n1CCCCC2)CCCCC3 | 73* | 111% | . | 28* | -23% | 6%
COc1ccccc1NC(=O)NNC(=O)c1ccncc1 | . | . | -21 | . | . | -1%
CN(Cc1nccs1)C(=O)C1CCC(=O)N(Cc2ccccc2F)C1 (stereo unspecified) | -12 | 8% | -30 | 10 | ? | 19%
CC(C)(C)c1ccc(C(=O)NC(=S)Nc2sc3c(c2C#N)CCC3)cc1 | 18* | 4% | -38 | 12* | 35% | ?
CCCCCCCC[n+]1cccc(C(=O)N(CC)CC)c1 | -6 | ? | 2 | 0 | 8.3µM* | 6%
CC(C)c1ccc(NC(=O)C(=O)C2C(=O)Nc3ccccc32)cc1 (stereo unspecified) | -5 | 5% | 111 | 9 | 9% | -6%
CS(=O)(=O)Nc1ccc(C(=O)Nc2ccccc2-c2ccccc2)cc1 | . | ? | -1 | -1 | 12µM* | 0%
CSc1ncc(-c2ccccc2)cn1 | 77 | 26% | -36 | 47* | 16% | -11%
COc1ccccc1-c1noc(CSc2nnc(Cc3ccccc3)n2-c2ccc(C)c(C)c2)n1 | . | . | 7 | . | . | .
N#C/C(=C/Nc1ccccc1C(=O)O)C(N)=O | -4 | ? | 0 | 1 | ? | 9%
NC1(C#Cc2ccc3c(=O)c4ccccc4sc3c2)CCCCC1 | . | . | 26 | . | . | -8%
O=C(NCCn1cc(SCc2ccc(Cl)cc2)c2ccccc21)c1cccs1 | . | . | -22 | . | . | .
c1ccc(-c2nnc(SCCC3OCCCO3)o2)cc1 | 104* | 272% | 129 | 43* | 84% | 13%
CC(=O)N1N=C(c2ccccc2)CC1c1ccc2c(c1)OCO2 (stereo unspecified) | 19 | -5% | -22 | 22 | 19% | -16%
NS(=O)(=O)c1ccc(N2CCOCC2)c(C(=O)NCc2ccc3c(c2)OCO3)c1 | . | 53% | -19 | . | 19% | ?
Cn1c(=O)c2c(nc(CN3CCN(C(=O)c4ccco4)CC3)n2CC(N)=O)n(C)c1=O | -1 | 42% | -29 | -3 | 1% | 24%
Cc1cccc(NC(=O)NC(C)C(c2cccs2)N2CCOCC2)c1 (stereo unspecified) | 5 | -13% | -67* | -1 | ? | 6%
SMILES | Shiga inhibitor | Pf growth 48h | HCMV inh | Cycloheximide cs | Pf growth 96h | HCV inh
CN(Cc1ccccc1Cl)C(=O)CNC(=O)C12CC3CC(CC(C3)C1)C2 | . | . | 19 | . | . | -8%
CCOC(=O)N/N=C(\C)c1cccs1 | 96* | 34% | 13 | 35* | ? | 16%
C/C(CC(=O)Nc1cccc(C(F)(F)F)c1)=N\NC(=O)c1ccncc1 | -1 | 4% | -32 | 0 | ? | 4%
CCNC(=S)N(CCc1c(C)[nH]c2ccc(Cl)cc12)Cc1cccnc1 | -2 | 12µM* | -34 | -3 | ? | -23%
Cc1cccc(NC(=O)c2nc[nH]c2C(=O)NCCCCCNC(=O)OC(C)(C)C)c1 | . | 2.6µM* | 5 | . | ? | ?
COc1ccc(S(=O)(=O)Nc2cc(-c3cn4ccccc4n3)ccc2C)cc1 | . | . | 49 | . | . | .
CCOC(=O)N1CCC(NC(=O)c2cc(C(=O)Nc3ccc(OCC)cc3)ccc2CO)CC1 | -19 | . | -67* | -3 | ? | -22%
COc1ccc(NC(=O)CN(C)C(=O)c2ccc(S(=O)(=O)Nc3ccccc3F)cc2)cc1 | . | 5% | 5 | . | 18% | 2%
Cc1c(N(C(=O)c2ccccn2)C2(C(=O)NC3CCCCC3)CCCCC2)c(=O)n(-c2ccccc2)n1C | -4 | -6% | 17 | -1 | ? | -18%
COc1cc([N+](=O)[O-])cc(/C=N/NC(=O)CSc2nnc(-c3ccccc3)n2C)c1O | -3 | 7% | . | -3 | 18% | ?
O/N=C(/c1ccccc1)c1cc2cc(Br)cc(Br)c2o1 | 4 | -7% | -36 | -3 | 8% | -7%
COc1ccc(NC(=O)CN(C)C(=O)c2ccccc2Sc2ncnc3sc(C)c(C)c23)cc1 | . | ? | -15 | . | ? | -24%
CCOC(=O)c1ccc(NC(=O)C2C3CCC(C3)C2C(=O)O)cc1 (stereo unspecified) | 28 | 62% | 26 | 20 | . | ?
CC(C)=CCC/C(C)=C/COc1c2occc2cc2ccc(=O)oc12 | . | . | ? | . | . | 7%
CC(=O)c1ccc(OCc2cc(=O)n3ccsc3n2)cc1 | 63* | 126% | 128 | 38* | 147% | ?
O=C(c1cccc(S(=O)(=O)N2CCCC2)c1)c1cccc(S(=O)(=O)N2CCCC2)c1 | 4 | ? | -74* | 2 | -21% | ?
OC1CCCN(Cc2nc(Cc3ccccc3Cl)no2)C1 (stereo unspecified) | 28 | 40% | -19 | 17* | 10µM* | 4%
Nc1ncnc2c1ncn2[C@@H]1O[C@H](CNC(=O)[C@@H]2CCN2)[C@@H](O)[C@H]1O | . | . | -4 | . | . | 12%
CC(=O)c1cccc(NC(=O)C2CCCN(c3nnc(-n4cccc4)s3)C2)c1 (stereo unspecified) | . | . | -103* | . | . | .
O=C(NCCCN1CCOCC1)c1cc(-c2ccco2)nc2ccccc12 | . | . | 0 | . | . | 8%
